# Reference: PubChem BioAssay
# The source made the active and inactive calls. Unless noted, no rule for the calls is given here.
# Key:
# [1] = system: Wnt5a (protein binding on small-molecule microarray); assay: small molecules binding Wnt5a protein – biophysical, small-molecule microarray, 635/667 nm fluorescence, primary screen (AID 1142); details: 635 nm fluorescence, higher = more signal;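 also: fluorescence read at 667 nm with signal to noise per printed feature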
# [2] = ATP-based viability of Huh7 replicon cells – cell-based, CellTiter-Glo luminescence, basal, 48 h, cytotoxicity control for HCV replication inhibitor project, primary screen (AID 1143); details: higher = more signal, called active from +8 up or from −8 down;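 also: Huh7 hepatoma cells carrying a hepatitis C replication reporter with no stimulus; test concentration not given here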
# [3] = Pseudomonas biofilm growth suppression – PAO1 strain, BacTiter-Glo luminescence, LB-PBS, primary screen (AID 1144); details: P. aeruginosa PAO1 biofilm, 12 h, higher = more signal
# [4] = basal CRE-LacZ reporter activity in PC12 – cell-based, unstimulated, primary screen (AID 1145); details: no forskolin, luminescence, 4.5 h, higher = more signal, called active from +8 up or from −8 down
# [5] = forskolin-driven CRE-LacZ activity in PC12 – cell-based, CRE-LacZ reporter, forskolin-stimulated, primary screen (AID 1146); details: luminescence, 4.5 h, higher = more signal, called active from +8 up or from −8 down;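 also: PC12 cells with 6xCRE LacZ reporter stimulated by forskolin 10 µM; beta-galactosidase reporter signal reflecting CREB driven transcription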
# [6] = target: Streptavidin (Streptomyces avidinii) (UniProt P22629); assay: compounds binding control protein streptavidin – biophysical, small-molecule microarray, 635/667 nm fluorescence, artefact control for SMM compound annotation, primary screen (AID 1147); details: higher = more signal;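 also: signal reflects streptavidin binding to arrayed compounds as a control protein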
# Sequence of Streptavidin (Streptomyces avidinii) (P22629 whole entry, looked up): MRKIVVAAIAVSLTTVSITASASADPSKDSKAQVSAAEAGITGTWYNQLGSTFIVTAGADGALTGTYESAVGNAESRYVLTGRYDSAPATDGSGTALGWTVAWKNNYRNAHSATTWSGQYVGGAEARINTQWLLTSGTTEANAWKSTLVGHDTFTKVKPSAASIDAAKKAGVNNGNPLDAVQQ
# [7] = probe aInhba binding on compound microarray – biochemical, small-molecule microarray, 635/667 nm fluorescence, primary screen (AID 1148); details: higher = more signal;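 also: score merges 667nm spot fluorescence with signal-to-noise for antibody binding to printed compounds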
# [8] = target: Torsin-1A (Homo sapiens) (UniProt O14656); assay: TOR1A wild-type binding on microarray – cell lysate, small-molecule microarray, lysate, 635/667 nm, primary screen (AID 1149); details: COS7 hTOR1A-WT lysate, 635 nm fluorescence, higher = more signal
# Sequence of Torsin-1A (Homo sapiens) (O14656 whole entry, looked up): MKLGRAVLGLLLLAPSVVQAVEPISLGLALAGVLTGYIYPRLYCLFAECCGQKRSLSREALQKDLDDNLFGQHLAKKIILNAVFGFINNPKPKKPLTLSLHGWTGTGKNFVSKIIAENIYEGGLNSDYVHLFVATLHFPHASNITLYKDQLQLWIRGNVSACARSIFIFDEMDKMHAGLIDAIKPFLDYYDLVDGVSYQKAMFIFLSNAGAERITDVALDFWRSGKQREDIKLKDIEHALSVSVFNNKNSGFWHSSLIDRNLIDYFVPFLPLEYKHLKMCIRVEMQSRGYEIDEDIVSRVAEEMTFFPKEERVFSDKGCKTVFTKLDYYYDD
# [9] = target: Torsin-1A (Homo sapiens) (UniProt O14656); assay: torsin A mutant lysate binding on microarrays – cell lysate, small-molecule microarray, COS7 lysate, 635/667 nm fluorescence, primary screen (AID 1150); details: COS7 hTOR1A mutant lysate, 635 nm fluorescence, higher = more signal;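 also: score pools 667 nm emission and signal to noise measuring lysate protein binding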
# [10] = system: Sonic hedgehog protein (Shh); assay: Sonic hedgehog microarray binding compounds – biochemical, small-molecule microarray, 635/667 nm fluorescence, primary screen (AID 1151); details: 635 nm fluorescence, higher = more signal;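 also: Shh protein binding to compounds spotted on small-molecule microarray slides; score combines spot fluorescence intensity with signal-to-noise across triplicate slides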
# [11] = optical density shifts of acrAB sulA E. coli – strain DRC41, OD650, 48 h, E. coli filamentation inducer project, primary screen (AID 1152); details: higher = more signal, called active from +8 up or from −8 down;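 also: E. coli MC1000 strain DRC41 lacking acrAB efflux pump and sulA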
# [12] = probe aLefty1 binding on compound microarray – biochemical, small-molecule microarray, 635/667 nm fluorescence, primary screen (AID 1153); details: higher = more signal;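 also: score merges spot fluorescence with signal-to-noise ratio from the scanned slide images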
# [13] = plasmodial surface anion channel blockers, osmotic lysis – cell-based, P. falciparum Indochina, OD700, 1 h, primary screen (AID 1154); details: P. falciparum Indochina infected RBC osmotic lysis, higher = more signal, called active from +8 up or from −8 down
# [14] = plasmodial surface anion channel blockers, osmotic lysis – cell-based, P. falciparum Indochina, OD700, 2 h, primary screen (AID 1155);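 also: lysis reports solute entry through the parasite surface anion channel PSAC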; details: P. falciparum Indochina infected erythrocytes, higher = more signal, called active from +8 up or from −8 down
# [15] = changes in parasitized red cell lysis, either direction – P. falciparum Indochina, OD700, 3 h, PSAC antagonist project, primary screen (AID 1156); details: P. falciparum-infected erythrocytes, osmotic lysis, higher = more signal, called active from +8 up or from −8 down
# [16] = plasmodial surface anion channel blockers, osmotic lysis – cell-based, P. falciparum Indochina, OD700, 18 h, primary screen (AID 1157); details: P. falciparum Indochina infected erythrocytes, osmotic lysis OD700, 18 h; higher = more signal, called active from +8 up or from −8 down
# [17] = S6 kinase pathway phospho-S6 level changes – cell-based, A549, cytoblot, luminescence, serum-stimulated, primary screen (AID 1158); details: 5 h, higher = more signal;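 also: serum-stimulated A549 lung adenocarcinoma cells; signal is phosphorylated S6 detected by cytoblot immunostaining with HRP secondary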
# [18] = target: NADPH oxidase 2 (Homo sapiens) (UniProt P04839); assay: compounds shifting NOX2 Amplex Red fluorescence – cell-based, HEK293-NOX2, PMA-stimulated, NOX inhibitor project, primary screen (AID 1159); details: 45 min, higher = more signal, called active from +8 up or from −8 down; also: test concentration not given here
# Sequence of NADPH oxidase 2 (Homo sapiens) (P04839 whole entry, looked up): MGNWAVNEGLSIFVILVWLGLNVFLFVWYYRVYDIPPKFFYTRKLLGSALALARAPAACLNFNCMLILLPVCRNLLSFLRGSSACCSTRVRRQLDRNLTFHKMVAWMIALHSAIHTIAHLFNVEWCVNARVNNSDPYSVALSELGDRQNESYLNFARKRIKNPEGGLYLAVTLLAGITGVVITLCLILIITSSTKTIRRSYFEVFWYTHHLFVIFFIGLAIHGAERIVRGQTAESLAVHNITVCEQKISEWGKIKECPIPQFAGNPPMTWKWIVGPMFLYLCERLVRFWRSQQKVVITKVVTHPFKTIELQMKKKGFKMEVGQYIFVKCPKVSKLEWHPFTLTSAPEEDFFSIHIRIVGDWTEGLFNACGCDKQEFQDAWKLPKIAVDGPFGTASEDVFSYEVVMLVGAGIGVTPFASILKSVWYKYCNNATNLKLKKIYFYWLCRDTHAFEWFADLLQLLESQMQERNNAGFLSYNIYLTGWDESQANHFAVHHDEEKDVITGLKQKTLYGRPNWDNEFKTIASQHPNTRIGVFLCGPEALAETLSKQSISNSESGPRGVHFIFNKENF
# [19] = target: NADPH oxidase 4 (Homo sapiens) (UniProt Q9NPH5); assay: compounds shifting NOX4 Amplex Red fluorescence – cell-based, HEK293-NOX4, tetracycline-induced, NOX inhibitor project, primary screen (AID 1160); details: HEK293-NOX4, Amplex Red H2O2 fluorescence, 45 min; higher = more signal, called active from +8 up or from −8 down
# Sequence of NADPH oxidase 4 (Homo sapiens) (Q9NPH5 whole entry, looked up): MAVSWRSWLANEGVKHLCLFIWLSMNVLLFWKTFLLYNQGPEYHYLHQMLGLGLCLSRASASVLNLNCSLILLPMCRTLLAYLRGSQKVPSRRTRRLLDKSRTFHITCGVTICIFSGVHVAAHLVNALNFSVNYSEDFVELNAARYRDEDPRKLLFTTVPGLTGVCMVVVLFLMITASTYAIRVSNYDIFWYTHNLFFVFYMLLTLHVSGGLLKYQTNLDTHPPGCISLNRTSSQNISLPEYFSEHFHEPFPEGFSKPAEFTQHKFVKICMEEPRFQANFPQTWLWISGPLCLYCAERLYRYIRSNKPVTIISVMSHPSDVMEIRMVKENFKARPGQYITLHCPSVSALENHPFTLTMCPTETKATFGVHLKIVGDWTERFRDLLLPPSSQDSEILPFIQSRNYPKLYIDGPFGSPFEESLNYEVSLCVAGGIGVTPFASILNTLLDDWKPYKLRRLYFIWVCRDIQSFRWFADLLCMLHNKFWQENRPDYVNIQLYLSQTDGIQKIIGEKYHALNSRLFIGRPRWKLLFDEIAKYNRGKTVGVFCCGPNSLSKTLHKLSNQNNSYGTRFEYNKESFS
# [20] = target: NADPH oxidase 5 (Homo sapiens) (UniProt Q96PH1); assay: compounds shifting NOX5 Amplex Red fluorescence – cell-based, HEK293-NOX5, NOX inhibitor project, primary screen (AID 1161); details: HEK293-NOX5, ionomycin, 45 min, higher = more signal
# Sequence of NADPH oxidase 5 (Homo sapiens) (Q96PH1 whole entry, looked up): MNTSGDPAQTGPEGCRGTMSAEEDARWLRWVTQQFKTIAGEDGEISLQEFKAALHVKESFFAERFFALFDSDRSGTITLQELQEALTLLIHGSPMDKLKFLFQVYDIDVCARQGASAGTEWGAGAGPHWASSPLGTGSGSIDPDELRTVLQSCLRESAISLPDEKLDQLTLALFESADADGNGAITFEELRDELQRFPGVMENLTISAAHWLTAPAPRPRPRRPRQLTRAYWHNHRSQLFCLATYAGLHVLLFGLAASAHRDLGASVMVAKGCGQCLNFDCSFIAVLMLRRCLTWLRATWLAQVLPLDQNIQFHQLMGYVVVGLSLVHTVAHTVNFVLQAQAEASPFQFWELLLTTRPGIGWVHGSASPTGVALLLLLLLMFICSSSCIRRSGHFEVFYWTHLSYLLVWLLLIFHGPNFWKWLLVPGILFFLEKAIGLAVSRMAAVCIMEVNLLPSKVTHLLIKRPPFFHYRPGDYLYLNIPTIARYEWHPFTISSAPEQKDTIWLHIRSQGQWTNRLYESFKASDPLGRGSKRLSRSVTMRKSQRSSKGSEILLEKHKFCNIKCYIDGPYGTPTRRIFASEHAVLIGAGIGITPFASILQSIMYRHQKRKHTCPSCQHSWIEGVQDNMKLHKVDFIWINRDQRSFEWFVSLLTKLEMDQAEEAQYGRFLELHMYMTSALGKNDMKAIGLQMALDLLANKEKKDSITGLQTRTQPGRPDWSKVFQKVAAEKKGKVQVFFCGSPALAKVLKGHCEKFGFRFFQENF
smiles,measurement,setting,value
O=C(NN=C1C[C@@H](O)[C@@H](O)[C@@H]2[C@@H]3C(=O)N(c4ccc(F)cc4F)C(=O)[C@@H]3CC[C@H]12)OCc1ccccc1,composite z-score,[1],-0.0874
same,z-score,[2],-0.845 (inactive)
same,z-score,[3],0.0604 (inactive)
same,z-score,[4],-0.299 (inactive)
same,z-score,[5],0.139 (inactive)
same,composite z-score,[6],0.727
same,composite z-score,[7],-0.101
same,composite z-score,[8],0.671
same,composite z-score,[9],1.13
same,composite z-score,[10],-0.836
same,z-score,[11],0.342 (inactive)
same,composite z-score,[12],0.207
same,z-score,[13],10.1 (active)
same,z-score,[14],1.29 (inactive)
same,z-score,[15],0.497 (inactive)
same,z-score,[16],0.6 (inactive)
same,z-score,[17],-0.262
same,z-score,[18],0.317 (inactive)
same,z-score,[19],1.33 (inactive)
same,z-score,[20],0.866
O=C1C=C[C@@H](O)[C@@H]2[C@@H]3C(=O)N(C4CCCCC4)C(=O)[C@@H]3CC[C@@H]12,composite z-score,[1],0.474
same,z-score,[2],-2.62 (inactive)
same,z-score,[3],0.411 (inactive)
same,z-score,[4],0.25 (inactive)
same,z-score,[5],0.915 (inactive)
same,composite z-score,[6],-0.748
same,composite z-score,[7],0.177
same,composite z-score,[8],0.54
same,composite z-score,[9],0.595
same,composite z-score,[10],0.781
same,z-score,[11],-0.188 (inactive)
same,composite z-score,[12],-0.0501
same,z-score,[13],0.0831 (inactive)
same,z-score,[14],-0.0709 (inactive)
same,z-score,[15],-0.446 (inactive)
same,z-score,[16],0.0822 (inactive)
same,z-score,[17],-0.493
same,z-score,[18],0.33 (inactive)
same,z-score,[19],0.563 (inactive)
same,z-score,[20],-0.266
COC(=O)[C@H](C)NC(=O)CCC1CC(OC(=O)NCc2cccc3ccccc23)CC2(CCCC(COC(=O)NCc3cccc(C(F)(F)F)c3)O2)O1 (stereo not given in full),composite z-score,[1],0.166
same,z-score,[2],-1.33 (inactive)
same,z-score,[3],-1.07 (inactive)
same,z-score,[4],-0.0755 (inactive)
same,z-score,[5],-0.213 (inactive)
same,composite z-score,[6],0.925
same,composite z-score,[7],0.444
same,composite z-score,[8],0.241
same,composite z-score,[9],0.225
same,composite z-score,[10],1.04
same,z-score,[11],-0.356 (inactive)
same,composite z-score,[12],0.0794
same,z-score,[13],1.35 (inactive)
same,z-score,[14],-0.871 (inactive)
same,z-score,[15],0.339 (inactive)
same,z-score,[16],-1.23 (inactive)
same,z-score,[17],1.1
same,z-score,[18],0.352 (inactive)
same,z-score,[19],-0.179 (inactive)
same,z-score,[20],0.0278
COC(=O)[C@@H]1CC[C@H](C)[C@@H](c2ccc(Br)cc2)N1C(=O)C(F)(F)F,composite z-score,[1],-0.237
same,z-score,[2],-0.322 (inactive)
same,z-score,[3],-0.69 (inactive)
same,z-score,[4],0.565 (inactive)
same,z-score,[5],-0.344 (inactive)
same,composite z-score,[6],-0.307
same,composite z-score,[7],-0.0944
same,composite z-score,[8],-0.179
same,composite z-score,[9],-0.835
same,composite z-score,[10],-0.14
same,z-score,[11],-0.643 (inactive)
same,composite z-score,[12],-0.103
same,z-score,[13],1.08 (inactive)
same,z-score,[14],-0.0008 (inactive)
same,z-score,[15],0.266 (inactive)
same,z-score,[16],0.2 (inactive)
same,z-score,[17],-0.56
same,z-score,[18],0.301 (inactive)
same,z-score,[19],0.467 (inactive)
same,z-score,[20],0.18
COc1ccc(COC(=O)NN=C2C[C@@H](O)[C@@H](O)[C@@H]3[C@@H]4C(=O)N(c5cccc(Oc6ccccc6)c5)C(=O)[C@@H]4CC[C@H]23)cc1,composite z-score,[1],-0.142
same,z-score,[2],-3.56 (inactive)
same,z-score,[3],0.111 (inactive)
same,z-score,[4],-0.293 (inactive)
same,z-score,[5],0.505 (inactive)
same,composite z-score,[6],0.993
same,composite z-score,[7],-0.0375
same,composite z-score,[8],-0.135
same,composite z-score,[9],-0.144
same,composite z-score,[10],-1.44
same,z-score,[11],0.249 (inactive)
same,composite z-score,[12],0.4
same,z-score,[13],3.48 (inactive)
same,z-score,[14],-0.469 (inactive)
same,z-score,[15],1.89 (inactive)
same,z-score,[16],-2.15 (inactive)
same,z-score,[17],0.0187
same,z-score,[18],-1.26 (inactive)
same,z-score,[19],-1.6 (inactive)
same,z-score,[20],-1.49
CO[C@@H]1C=CCC(=O)N[C@@H](C)C(=O)OC[C@@H](NS(=O)(=O)c2ccc(C)cc2)[C@H](C)C=CCC(=O)OC[C@H]1C,composite z-score,[1],-0.0979
same,z-score,[2],-1.03 (inactive)
same,z-score,[3],0.225 (inactive)
same,z-score,[4],0.155 (inactive)
same,z-score,[5],-1.23 (inactive)
same,composite z-score,[6],-0.536
same,composite z-score,[7],-0.304
same,composite z-score,[8],0.527
same,composite z-score,[9],0.514
same,composite z-score,[10],1.08
same,z-score,[11],-0.481 (inactive)
same,composite z-score,[12],-0.141
same,z-score,[13],0.0412 (inactive)
same,z-score,[14],0.149 (inactive)
same,z-score,[15],-0.802 (inactive)
same,z-score,[16],0.109 (inactive)
same,z-score,[17],-0.327
same,z-score,[18],-9.51 (active)
same,z-score,[19],0.732 (inactive)
same,z-score,[20],-0.0177
CC(C)(C)N1C(=O)[C@H]2[C@H]3[C@H](O)[C@H](O)CC(=NOC[C@@H](O)COCc4ccco4)[C@H]3CC[C@H]2C1=O,composite z-score,[1],-0.0267
same,z-score,[2],0.186 (inactive)
same,z-score,[3],-0.486 (inactive)
same,z-score,[4],0.701 (inactive)
same,z-score,[5],-0.113 (inactive)
same,composite z-score,[6],0.422
same,composite z-score,[7],-0.0279
same,composite z-score,[8],0.506
same,composite z-score,[9],0.465
same,composite z-score,[10],-0.0386
same,z-score,[11],0.0965 (inactive)
same,composite z-score,[12],0.21
same,z-score,[13],1.18 (inactive)
same,z-score,[14],-0.423 (inactive)
same,z-score,[15],0.0556 (inactive)
same,z-score,[16],0.33 (inactive)
same,z-score,[17],-0.159
same,z-score,[18],0.119 (inactive)
same,z-score,[19],0.0791 (inactive)
same,z-score,[20],0.188
